Screening results deposited in PubChem by The Scripps Research Institute Molecular Screening Center.
Only some compounds are listed: those with a hit (about 4.1% of all), similar ones and a draw of the others.
hcDAF12 agonist – H. contortus DAF-12 nuclear receptor activators, primary screen, cell-based, luminescence, HEK293, lit1-tk-luc reporter; HEK293 hcDAF-12 lit1-tk-luc reporter; 0% DMSO, 100% Δ7-dafachronic acid; activation, % at 6.8 µM; 370,000 compounds, 1.4% hits; AID 652067, 2013;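 active = activation above the mean of all tested compounds plus 3 SD, cut at about 5.5% in these data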;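 also: 100% = response to 3 µM Δ7-dafachronic acid high control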
ssDAF12 agonist – S. stercoralis DAF-12 nuclear receptor activators, primary screen, cell-based, luminescence, HEK293, GRIP1 co-expression, lit1-tk-luc; AID 652126, 2013; activation, % at 6.8 µM; Nuclear hormone receptor DAF-12 (Strongyloides stercoralis); HEK293 ssDAF-12/GRIP1 lit1-tk-luc reporter; % of 3 µM dafachronic acid response; 370,000 compounds, 1% hits;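 active = activation above the mean over all tested compounds plus 3 SD, cut at about 0.9% in these data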;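 also: 0% = DMSO-only wells and 100% = 3 µM delta7-dafachronic acid wells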
DAX1 inh-1 – DAX1 (NR0B1) inhibitors, primary screen, cell-based, HEK293, Gal4-DAX1, luciferase luminescence; Nuclear receptor subfamily 0 group B member 1 (Homo sapiens), P51843; HEK293 Gal4-DAX1 luciferase reporter; inhibition, % at 6.75 µM; 340,000 compounds, 0.99% hits; AID 504766, 2011;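 active = inhibition above the mean over all tested compounds plus 3 SD, cut at about 4.2% in these data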;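 also: 0% = DAX1-transfected cells with DMSO and 100% = empty-vector control cells with DMSO; inhibition shows as a rise in luminescence from relieved DAX1 repression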
Target sequence (P51843 207-470 limits assumed): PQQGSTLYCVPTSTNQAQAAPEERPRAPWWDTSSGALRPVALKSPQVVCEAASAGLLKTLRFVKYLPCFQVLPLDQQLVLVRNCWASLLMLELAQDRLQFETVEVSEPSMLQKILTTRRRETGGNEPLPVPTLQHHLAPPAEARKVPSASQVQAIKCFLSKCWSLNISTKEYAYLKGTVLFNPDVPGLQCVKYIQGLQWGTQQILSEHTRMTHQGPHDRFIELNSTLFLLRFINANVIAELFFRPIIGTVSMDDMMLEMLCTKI
hgDAF12 agonist – H. glycines DAF-12 receptor agonists, primary screen, cell-based, luminescence, HEK293, GAL4 fusion, UAS-luciferase | Nuclear hormone receptor DAF-12 (Heterodera glycines), GAL4 fusion | HEK293 GAL4-hgDAF12 UAS-luciferase reporter, agonist luminescence; normalized to butyrate control | activation, % at 6.8 µM | 370,000 compounds, 1.8% hits | AID 687014, 2013;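 active = activation above a cutoff set at the mean of all screened compounds plus 3 SD, cut at about 10% in these data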;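 also: 0% = DMSO wells and 100% = sodium butyrate wells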
DAX1 inh-2 – DAX1 (NR0B1) inhibitors on StAR promoter, primary screen, cell-based, luminescence, SF-1 (NR5A1), full-length DAX-1. HEK293T StAR-luciferase reporter, SF-1/DAX-1 repression relief. inhibition, % at 6.8 µM. 370,000 compounds, 1.1% hits. AID 652010, 2013;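 active = inhibition above the mean over all tested compounds plus 3 SD, cut at about 3.6% in these data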;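 also: 0% = DAX-1 cells with DMSO and 100% = cells lacking DAX-1 with DMSO; higher inhibition means more luminescence from relief of DAX-1 repression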
An asterisk follows results filed as active.

Screening COc1ccc(OC)c(C(C)NC(=O)c2ccc(Br)cc2)c1 (centres undefined) returned hcDAF12 agonist 0, ssDAF12 agonist -2, DAX1 inh-1 8.4*, hgDAF12 agonist 0 and DAX1 inh-2 0.
Screening COc1ccc(S[C@]2(C(=O)N3CCCC3)CC(=O)N(C(=O)c3ccccc3)[C@@H]2c2ccc(OC)cc2)cc1 returned hcDAF12 agonist 2, ssDAF12 agonist -1, hgDAF12 agonist 2 and DAX1 inh-2 -1.
Screening O=C(NC1CCCC1)[C@@H]1CCCN1C(=O)[C@@H](NS(=O)(=O)c1ccc(F)cc1F)c1ccccc1 returned hcDAF12 agonist 1, ssDAF12 agonist -1, hgDAF12 agonist -4 and DAX1 inh-2 -1.
CC(C)(C)c1ccc(C#C[C@@H]2C=C[C@H](O)[C@@H](COC(=O)Nc3ccccc3)O2)cc1 was read as hcDAF12 agonist 5.8*, ssDAF12 agonist 1.9*, hgDAF12 agonist 5 and DAX1 inh-2 1.
`Cc1ccc(F)cc1NC(=O)C1CC(=O)N(Cc2ccccc2)C1` (centres undefined) gave hcDAF12 agonist 3, ssDAF12 agonist 0, DAX1 inh-1 0, hgDAF12 agonist 0 and DAX1 inh-2 0.
COC(CNC(=O)[C@H](Cc1ccccc1)NC(C)(C)C(=O)NC1CCCCC1)OC was read as hcDAF12 agonist -1, ssDAF12 agonist -1 and hgDAF12 agonist 1.
Screening Cc1ccc(S(=O)(=O)N2CCN(c3cnn(-c4ccccc4)c(=O)c3Cl)CC2)cc1 returned hcDAF12 agonist 0, ssDAF12 agonist -1, DAX1 inh-1 4.7*, hgDAF12 agonist 0 and DAX1 inh-2 1.
CCOC(=O)c1csc(-c2ccc(OC)c(OC)c2)n1 was read as hcDAF12 agonist 0, ssDAF12 agonist -1, DAX1 inh-1 0, hgDAF12 agonist 0 and DAX1 inh-2 0.
O=C(Nc1ccsn1)c1ccc(Cl)cc1Cl was read as hcDAF12 agonist 1, ssDAF12 agonist -1, DAX1 inh-1 4.5*, hgDAF12 agonist 12* and DAX1 inh-2 0.
COc1ccccc1CCn1cnc(-c2cccc(F)c2)c1CC(C)C was read as hcDAF12 agonist -2, ssDAF12 agonist -1, hgDAF12 agonist -3 and DAX1 inh-2 -2.
C[C@H]1CN([C@@H](C)CO)C(=O)CCCn2cc(nn2)CO[C@@H]1CN(C)S(=O)(=O)c1ccc(Oc2ccccc2)cc1 was read as hcDAF12 agonist -2, ssDAF12 agonist 0, DAX1 inh-1 2, hgDAF12 agonist 0 and DAX1 inh-2 -1.
Screening Cc1cccc(-n2ncc3c(NCc4ccccc4)ncnc32)c1 returned hcDAF12 agonist 0, ssDAF12 agonist 0, DAX1 inh-1 -1, hgDAF12 agonist 12* and DAX1 inh-2 -3.
`Cc1nc(Cl)sc1C(=O)Nc1ccc(C(C)(C)C)cc1` gave hcDAF12 agonist 1, ssDAF12 agonist 0, DAX1 inh-1 5.2*, hgDAF12 agonist 5 and DAX1 inh-2 -1.
Screening CN1C(=O)C2C(c3ccc(N(C)C)cc3)=NN(Cc3ccccc3)C2C1=O (centres undefined) returned hcDAF12 agonist -2, ssDAF12 agonist 0, DAX1 inh-1 0, hgDAF12 agonist -2 and DAX1 inh-2 -1.
O=C(O)c1[nH]c2ccccc2c1C=NCc1ccccc1Cl was read as hcDAF12 agonist 2, ssDAF12 agonist 0, DAX1 inh-1 4.9*, hgDAF12 agonist -1 and DAX1 inh-2 0.
For O=C1N/C(=N/N=C/c2ccco2)SC1Cc1ccccc1 (centres undefined) the results were hcDAF12 agonist -1, ssDAF12 agonist -1, DAX1 inh-1 5.9*, hgDAF12 agonist -3 and DAX1 inh-2 0.
Screening COc1ccccc1C(=O)NNC(=S)NC(=O)c1sc2ccccc2c1Cl returned hcDAF12 agonist 6.1*, ssDAF12 agonist 1, DAX1 inh-1 0, hgDAF12 agonist 4 and DAX1 inh-2 1.
Screening Cc1cc(NC(=O)NC(=O)c2ccc(F)cc2F)n[nH]1 returned hcDAF12 agonist 3, ssDAF12 agonist 0, DAX1 inh-1 0, hgDAF12 agonist 11* and DAX1 inh-2 3.
`Nc1ccc2oc3ccccc3c2c1` gave hcDAF12 agonist 6.1*, ssDAF12 agonist 0, DAX1 inh-1 1, hgDAF12 agonist 10 and DAX1 inh-2 1.
Screening COC(=O)c1cc(S(=O)(=O)NCc2ccccc2OC)cn1C returned hcDAF12 agonist 1, ssDAF12 agonist -1, DAX1 inh-1 1, hgDAF12 agonist -2 and DAX1 inh-2 0.
NC(=O)c1ccc(SCC(=O)OCC(=O)NCC2CCCCC2)c([N+](=O)[O-])c1 was read as hcDAF12 agonist 0, ssDAF12 agonist -1, DAX1 inh-1 1, hgDAF12 agonist 0 and DAX1 inh-2 1.
COc1ccc(-c2nc(S(=O)(=O)c3ccccc3)c(NCCCN3CCOCC3)o2)cc1 was read as hcDAF12 agonist 0, ssDAF12 agonist -1, DAX1 inh-1 0, hgDAF12 agonist 0 and DAX1 inh-2 0.
Screening CCOC(=O)N1CCC(n2c(SCC(=O)NCCC3=CCCCC3)nc3ccccc3c2=O)CC1 returned hcDAF12 agonist -4, ssDAF12 agonist -2, DAX1 inh-1 4.4*, hgDAF12 agonist -2 and DAX1 inh-2 -1.
Cc1cc(C)n2c(SCC#N)nnc2n1 was read as hcDAF12 agonist -1, ssDAF12 agonist -1, DAX1 inh-1 4.6*, hgDAF12 agonist -3 and DAX1 inh-2 -1.
Screening C/C(=N/NC(=O)c1ccc(Br)o1)c1cccs1 returned hcDAF12 agonist 1, ssDAF12 agonist 0, DAX1 inh-1 1, hgDAF12 agonist 7 and DAX1 inh-2 3.7*.
For CC(=O)OCCN1c2ccccc2Sc2cnccc21 the results were hcDAF12 agonist -2, ssDAF12 agonist -1, DAX1 inh-1 0, hgDAF12 agonist 11* and DAX1 inh-2 0.
`COC(=O)[C@]12C[C@H](CC(=O)NCC34CC5CC(CC(C5)C3)C4)C(=O)N(Cc3cccc4ccccc34)C1=C[C@H](C(C)(C)C)O[C@@H]2C` gave hcDAF12 agonist -1, ssDAF12 agonist -1, hgDAF12 agonist 3 and DAX1 inh-2 -1.
Screening Cc1ccc(NC(=O)c2ccc(OC(=O)COc3ccc(Cl)cc3C)cc2)cc1 returned hcDAF12 agonist 6.1*, ssDAF12 agonist 0, DAX1 inh-1 1, hgDAF12 agonist 13* and DAX1 inh-2 3.9*.
Screening C[C@@H]1ON(C)[C@H]2C[C@H]3c4[nH]c5ccccc5c4CCN3C[C@@H]12 returned hcDAF12 agonist 3, ssDAF12 agonist 1.4*, DAX1 inh-1 3, hgDAF12 agonist -1 and DAX1 inh-2 0.
For CC1CCCCN1CCCNC(=O)c1ccc(Br)cc1 (centres undefined) the results were hcDAF12 agonist 0, ssDAF12 agonist -1, DAX1 inh-1 -1, hgDAF12 agonist 2 and DAX1 inh-2 0.
COc1ccc(C(=O)O/N=C(\N)c2ccccc2Cl)cc1OC was read as hcDAF12 agonist 3, ssDAF12 agonist 0, DAX1 inh-1 -1, hgDAF12 agonist 8 and DAX1 inh-2 0.
